Results filed as inconclusive are left out. Unmarked numbers belong to inactive results. The call rests on the fitted dose curve; in most records, active means well fitted curve in the direction sought with a large enough effect; inconclusive means small, poorly fitted or top-dose-only effect, or another doubt; inactive means no such curve, though single readings can be large or run the other way. Starred links: 1 amine or outer side, 2 acyl side, 3 side chain; linkers in the order of their positions; H or OH if unused. Positions of bridges follow the written chain, without caps; N, C: chain ends. Non-standard residues stand in square brackets, D forms with d. Residues, ends and D or L forms follow the SMILES beside them. ξ: configuration not given here. *: point of attachment. X3 = C[C@@H](Oc1ccc([C@H](N[*:1])C(=O)[*:2])cc1)[C@]1(/C=C\C(=O)[*:3])CO1; d(aIle) = CC[C@H](C)[C@@H](N)C(=O)O; X2 = CC(C)[C@@H](O)C(C)C(=O)*; ξNMeF = CNC(Cc1ccccc1)C(=O)O; ξT = CC(O)C(N)C(=O)O; ξS = NC(CO)C(=O)O

The nature of this assay: qHTS for activators of dead-cell proteases activity screened against the NCATS CANVASS Library (AID 1347392).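 Further: luminescence from protease leaking out of membrane-damaged cells cleaving impermeant substrate; 0% is about no effect; rising signal means more cytotoxicity.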 The conditions noted are these: HepG2 cytotoxicity, dead-cell protease luminescence, 5 h; series mostly up to 46.1 µM; activation (cytotoxicity): at the top concentration. The text has this: Natural products and their derivatives continue to be wellsprings of nascent therapeutic potential. However, many laboratories have limited resources for biological evaluation, leaving their previously isolated or synthesized compounds largely or completely untested. To address this issue, the Canvass library of natural products was assembled (https://tripod.nih.gov/canvass), in collaboration with academic and industry researchers, for quantitative high-throughput screening (qHTS) across a diverse set of cell-based and biochemical assays. The pure (>85% purity by liquid chromatography/mass spectrometry [LC/MS]) Canvass library of 346 natural products were submitted by 45 academic laboratories and companies around the world. We collected pure natural products to circumvent deconvolution and structure elucidation due to time and resource limitations. The library was formatted into 1536-well plates and evaluated in 50 qHTS (in an 11-pnt concentration series) bioassays with broad scope of disease-relevant mechanisms. The resulting data set from 50 different assays was then systematically analyzed to identify overall trends and specific natural products with interesting biological activities. Reported herein are the results of each individual qHTS and their corresponding assay protocol. This cytotoxicity assay measures dead-cell protease activity (proteases are released from cells that have lost membrane integrity). A luminogenic cell-impermeant peptide substrate (AAF-aminoluciferin) is used to measure dead-cell protease activity. The amount of luminescence directly correlates with the percentage of cells undergoing cytotoxic stress. National Center for Advancing Translational Sciences (NCATS), Rockville, MD National Institute of Health (NIH), Bethesda, Maryland
Protease-screen assay protocol: 1. In a white-solid bottom 1536-well plate, 5 uL of HepG2 cell suspension was dispensed using a Multidrop Combi (Thermo Fisher Scientific) at a final concentration of 2000 cells / well. 2. The assay plates were incubated for 18 hours at 37C, 5% CO2 to acclimate and attach. 3. […] of compounds (in DMSO; columns 5-48), vehicle control DMSO, and positive control were pin transferred into the assay plates using the Kalypsis pin tool (Wako USA) equipped with a 1536-well pin heads. This yields a final CANVASS compound concentration of 0.4 nM - 95 uM. 4. The assay plates were incubated for 5 hours at 37C, 5% CO2. 5. After compound treatment, 5 uL per well of CytoTox-Glo (Promega) reagent was added using the BioRAPTR dispenser. 6. The assay plates were incubated for 15 min at room temperature. 7. The luminescence readout was obtained using the ViewLux plate reader (PerkinElmer) using a clear emission filter, 2x binning, 1 sec exposure settings.
For orientation: qHTS replaces the single test concentration by a dilution series.
Regarding `CC(C)CC1C(=O)O[C@H](C(C)C)C(=O)N(C)C(CC(C)C)C(=O)O[C@@H](C(C)C)C(=O)N(C)C(CC(C)C)C(=O)O[C@H](C(C)C)C(=O)N(C)C(CC(C)C)C(=O)O[C@@H](C(C)C)C(=O)N1C` (some centres undefined), the “activation (cytotoxicity)” value was 3.74%.

As for `C=C[C@]12C=CCN3CC[C@@]4(c5ccccc5NC(=O)[C@@H]4C1)[C@@H]32`, the “activation (cytotoxicity)” value is 3.26%.

`C1=C2CCCN[C@H]2C2CC1[C@H]1CCCCN1C2` (some centres undefined): the “activation (cytotoxicity)” value was -1.3%.

In the case of `C/C=C1/CN2CC[C@]34C(=C(C(=O)OC)[C@H]1C[C@H]23)Nc1ccccc14`, the “activation (cytotoxicity)” value is -0.458%.

With `CC[C@]12C=CCN3CC[C@]4(C(=C(C(=O)OC)C1)Nc1ccccc14)[C@@H]32`, the “activation (cytotoxicity)” value was 0.702%.

As for `CCC(=O)N[C@@H](C[C@H](C)C(Cl)(Cl)Cl)C(=O)N1C(=O)C=C(OC)[C@@H]1C[C@H](C)C(Cl)Cl`, the “activation (cytotoxicity)” value is -1.2%.

Regarding `C=C[C@H]1CN2CCc3c([nH]c4cccc(OC)c34)[C@@H]2C[C@@H]1/C(=C\OC)C(=O)OC`, the “activation (cytotoxicity)” value is -1.36%.

On to `CO[C@@]12c3c(C)cc(O)c4c(=O)occ(c34)C(=O)[C@@H]1[C@]13COC(=O)c4c(O)cc(C)c(c41)C(=O)[C@H]2[C@@H]3OC(C)=O`, for which the “activation (cytotoxicity)” value is 2.82%.

Turning to `O[C@H]1C=C[C@@]23CCN(Cc4cc5c(cc42)OCO5)[C@@H]3C1`, the “activation (cytotoxicity)” value was 2.85%.

For the molecule `C/C(=C\[C@H](C)C(=O)C[C@H](O)CC1CC(=O)NC(=O)C1)[C@@H]1OC(=O)/C=C/CC/C=C/C=C/[C@@H]1C`, the “activation (cytotoxicity)” value is -1.15%.

Take `COC1C(O)C(C)OC(OC2C(Oc3cccc4c(O)c5c(=O)oc6ccc(C)c7c(=O)oc(c34)c5c67)OC(C)C(O)C2O)C1O` (centres undefined): the “activation (cytotoxicity)” value was 3.35%.

Take `C=CC(C)(C)[C@@]12C[C@H]3C(=O)N/C(=C\c4cnc[nH]4)C(=O)N3[C@@H]1Nc1ccccc12`: the “activation (cytotoxicity)” value was 3.33%.

For the molecule `C[C@]12CC(O)C3[C@@H](CCC4C[C@@H](O)CC[C@@]43CO)[C@@]1(O)CC[C@@H]2C1=CC(=O)OC1` (some centres undefined), the “activation (cytotoxicity)” value was -7.11%.

For `C[C@]12CCC3[C@@H](CC[C@@H]4C[C@@H](O)CC[C@]34CO)[C@@]1(O)CC[C@@H]2C1=CC(=O)OC1` (some centres undefined), the “activation (cytotoxicity)” value is -8.2%.

`C/C=C(\C)C(=O)O[C@@H]1[C@@H](O)[C@@H]2O[C@H]3[C@H](O[C@@H](CCCCC)CCCCCCC(=O)CCC(=O)OC[C@@H](O2)[C@H]1OC(=O)/C=C/c1ccccc1)O[C@H](C)[C@H](OC(C)=O)[C@@H]3O`: the “activation (cytotoxicity)” value is 4.8%.

As for `C/C=C1/CN2CC[C@@]34c5ccccc5N(C)[C@@H]3[C@@H]2C[C@@H]1[C@H]4C(=O)OC`, the “activation (cytotoxicity)” value was 0.517%.

As to `CC[C@@H]1CN2CCC3(Nc4cccc(OC)c4C3=O)[C@@H]2C[C@@H]1/C(=C\OC)C(=O)OC` (some centres undefined), the “activation (cytotoxicity)” value was 0.632%.

Consider `CO[C@H]1C[C@H](O[C@H]2[C@@H](O)C[C@H](O[C@H]3CC[C@]4(C=O)[C@H]5CC[C@]6(C)C(C7=CC(=O)OC7)CC[C@]6(O)[C@@H]5CC[C@]4(O)C3)O[C@@H]2C)O[C@H](C)[C@H]1O[C@H]1C[C@@H](OC)[C@@H](O[C@@H]2O[C@H](CO)[C@@H](O)[C@H](O)[C@H]2O)[C@@H](C)O1` (some centres undefined), for which the “activation (cytotoxicity)” value is -5.57%.

As to `CC[C@H]1CN2CCc3c([nH]c4cccc(OC)c34)[C@@H]2C[C@@H]1/C(=C\OC)C(=O)OC`, the “activation (cytotoxicity)” value is -0.713%.

As to `C[C@]12CC(O)C3[C@@H](CC[C@@H]4C[C@@H](O)CC[C@]34CO)[C@@]1(O)CC[C@@H]2C1=CC(=O)OC1` (some centres undefined), the “activation (cytotoxicity)” value was -5.04%.

`CC[C@H](C)[C@H]1NC(=O)[C@@H](NC(=O)C(C)[C@H](O)C(C)C)[C@@H](C)OC(=O)C2COC(=O)CNC(=O)/C=C\[C@]3(CO3)[C@@H](C)Oc3ccc(cc3)[C@H](NC1=O)C(=O)N(C)C(Cc1ccccc1)C(=O)NC(C(C)O)C(=O)N2` (some centres undefined) (X2-T[d(aIle)][X3][ξNMeF][ξT][ξS]; ester 1-C; linker 3-6 via G): the “activation (cytotoxicity)” value is 3.65% [at 27.5 µM].

Turning to `CCCC[C@@H](C)/C=C1/CN2CCC[C@H]2[C@@](C)(O)[C@@H]1O`, the “activation (cytotoxicity)” value was -1.29%.

Regarding `C=CC(C)(C)[C@@]12C[C@H]3C(=O)N/C(=C/c4cnc[nH]4)C(=O)N3[C@@H]1Nc1ccccc12`, the “activation (cytotoxicity)” value was -0.76%.

As for `C[N+](C)(C)CCc1c[nH]c2ccccc12`, the “activation (cytotoxicity)” value was 3.08%.

For the molecule `c1ccc2nc3c(cc2c1)[nH]c1ccccc13`, the “activation (cytotoxicity)” value is -15.6%.

Consider `C/C=C1/CN2C3CC1C1=CCC(=O)N4c5ccccc5[C@@]3(C[C@@H]2C2=C[C@H]3C5CC6N(CC[C@@]67c6ccccc6N(C2=O)[C@@H]37)C/C5=C/C)[C@H]14` (some centres undefined), for which the “activation (cytotoxicity)” value is 1.78%.

Turning to `C/C=C/[C@@H]1[C@H]2C[C@@H](C)CC[C@@H]2C(C)=C[C@H]1C(=O)c1c(O)c(-c2ccc(O)cc2)c[nH]c1=O`, the “activation (cytotoxicity)” value is 5.01%.

Consider `CCCCC1CC[C@H]2CCCC(CCC)N12` (some centres undefined), for which the “activation (cytotoxicity)” value is -1.59%.

As to `COC1=C(C2=C(OC)C(=O)c3cc4c(c(O)c3C2=O)C(=O)O[C@H](C)C4)C(=O)c2c(cc3c(c2O)C(=O)O[C@H](C)C3)C1=O`, the “activation (cytotoxicity)” value was -0.839% [at 15.4 µM].

For `CCCC[C@@H]1CC[C@H]2CCCC(CCCO)N12` (some centres undefined), the “activation (cytotoxicity)” value was -1.75%.

On to `CC[C@@H]1CN2CCc3c([nH]c4cccc(OC)c34)[C@@H]2C[C@@H]1/C(=C\OC)C(=O)OC`, for which the “activation (cytotoxicity)” value was 2.6%.

Consider `CO[C@H]([C@@H](C)[C@H]1O[C@]1(C)C[C@H](C)/C=C/C=C(\C)[C@H]1O[C@@H](CC(=O)O)CC[C@@H]1C)[C@@H](C)O`, for which the “activation (cytotoxicity)” value was 3.12%.

As to `CO[C@H]1[C@H](O[C@H]2CC[C@]3(C=O)[C@H]4CC[C@]5(C)[C@@H](C6=CC(=O)OC6)CC[C@]5(O)[C@@H]4CC[C@]3(O)C2)O[C@H](C)[C@H](O)[C@@H]1OC`, the “activation (cytotoxicity)” value is -5.97%.

Consider `CO[C@@H](/C=C/CC/C=C/C(=O)O)[C@@H](O)[C@H](C)/C=C(\C)[C@H](O)[C@H](C)C(=O)CCCC1CC(=O)NC(=O)C1`, for which the “activation (cytotoxicity)” value was 1.33%.

Source of the values: PubChem BioAssay (NCATS).
